# Results reported in PubChem BioAssay (Tox21).
# Results filed as inconclusive are left out. A call without a number means that no potency is given here. A number with no mark means an inactive call. Active and inactive are the calls of the source. The call rests on the fitted dose curve; in most records, active means well fitted cell-killing curve with a large enough effect in the repeat runs; inconclusive means weak or mixed curves, or effect the other way; inactive means flat fitted curve, though single readings scatter.
# Experiment: cAMP Responsive Elements (CRE) small molecule antagonists, cell-based qHTS assay: qHTS cell viability counter screen (AID 2060913); further: nearly all actives have a fitted effect of over 40% in size
# Conditions: CRE-bla HEK293T viability, CellTiter-Glo luminescence, 5 h; series mostly up to 92.4 µM
# Procedure, shortened: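 CRE-bla HEK293T cells (2,000/well, 18 h) given compound plus NKH477 0.25 uM final for 3 h at 37C; viability counter-screen by CellTiter-Glo luminescence in same wells after 30 min.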
# Potency means the concentration at half of the fitted maximal effect.
Compound,Potency,"viability change, negative = cytotoxic"
CC(C[N+](C)(C)C)OC(N)=O (stereo not given),inactive,–
Cc1cc(F)ccc1-c1cc(N2CC[C@@H](O)[C@H]2CO)ncc1N(C)C(=O)C(C)(C)c1cc(C(F)(F)F)cc(C(F)(F)F)c1,44.6 µM (active),–
CCOc1ncc(F)c(=O)[nH]1,inactive,–
C=COCC1CCC(COC=C)CC1 (stereo not given),inactive,–
FC(F)(F)C(F)(F)C(F)(F)C(F)(F)C(F)(F)C(F)(F)CCI,inactive,–
CC1(C)[C@H]2CC[C@](C)(C2)[C@H]1O,inactive,–
C1COCCO1,inactive,–
CCCCCCCC1CCCC1=O (stereo not given),inactive,–
O=c1[nH]c(=O)n([C@H]2C[C@H](O)[C@@H](CO)O2)cc1F,inactive,–
CCCCCCCCCCCC[N+](C)(C)CCCS(=O)(=O)[O-],inactive,–
CC1=NS(=O)(=O)c2cc(Cl)ccc2N1,inactive,–
CCO[C@H](Cc1ccc(OCCc2ccc(OS(C)(=O)=O)cc2)cc1)C(=O)O,inactive,–
CC(C)CC(=O)OCc1ccccc1,inactive,–
NCc1ccco1,inactive,–
CC1=CCCC(C)(C)C12CCC(C)O2 (stereo not given),inactive,–
CCCCCCOC(=O)CC,inactive,–
C[C@@H]1C[C@H]2[C@@H]3C[C@H](F)C4=CC(=O)C=C[C@]4(C)[C@@]3(F)[C@@H](O)C[C@]2(C)[C@@]1(O)C(=O)CO,inactive,–
COc1ccc2nc(S(=O)Cc3ncc(C)c(OC)c3C)[nH]c2c1 (stereo not given),inactive,–
CC(=O)c1ccc2c(c1)[C@H](NC(=O)c1ccc(F)cc1)[C@@H](O)C(C)(C)O2,inactive,–
Cc1c2oc3c(C)ccc(C(=O)N[C@@H]4C(=O)N[C@H](C(C)C)C(=O)N5CCC[C@H]5C(=O)N(C)CC(=O)N(C)[C@@H](C(C)C)C(=O)O[C@@H]4C)c3nc-2c(C(=O)N[C@@H]2C(=O)N[C@H](C(C)C)C(=O)N3CCC[C@H]3C(=O)N(C)CC(=O)N(C)[C@@H](C(C)C)C(=O)O[C@@H]2C)c(N)c1=O,inactive,–

Compound,Potency,"viability change, negative = cytotoxic"
NC(=O)[C@@H]1CSSCCC(=O)N[C@@H](CCCCN=C(N)N)C(=O)NCC(=O)N[C@@H](CC(=O)O)C(=O)N[C@@H](Cc2c[nH]c3ccccc23)C(=O)N2CCC[C@H]2C(=O)N1,inactive,–
CCOc1cc(N)c(Cl)cc1C(=O)NCC1CN(Cc2ccc(F)cc2)CCO1 (stereo not given),inactive,–
CCN[C@H]1C[C@H](C)S(=O)(=O)c2sc(S(N)(=O)=O)cc21,inactive,–
O=c1[nH]cnc2ccccc12,inactive,–
[O-][n+]1ccc(Cl)cc1,inactive,–
CCn1cc(C(=O)O)c(=O)c2cc(F)c(N3CCN(C)CC3)cc21,–,3.1% [at 18.9 µM]
C[Si]1(C)N[Si](C)(C)N[Si](C)(C)N1,inactive,–
C=CCNc1nc(NCC=C)nc(N2CCN(C(c3ccc(F)cc3)c3ccc(F)cc3)CC2)n1,inactive,–
CCO[Si](CCCN)(OCC)OCC,inactive,–
CCCCCCCCCCCCN(CCO)CCO,60.9 µM (active),–
CC12CCC(C(=O)C1=O)C2(C)C (stereo not given),inactive,–
COc1cccc(OC)c1,inactive,–
COc1cc(C(=S)N2CCOCC2)ccc1O,inactive,–
Cc1ccc(C(=O)C(C)CN2CCCCC2)cc1 (stereo not given),inactive,–
COC(=O)C(c1ccccc1Cl)N1CCc2sccc2C1 (stereo not given),inactive,–
CCCCOc1ccc(C(=O)CCN2CCCCC2)cc1,inactive,–
O=C(O)Cc1ccccc1Oc1ccc(Cl)cc1Cl,inactive,–
CC1=C(/C=C/C(C)=C/C=C/C(C)=C\C=O)C(C)(C)CCC1,inactive,–
O=C1CCCc2ccccc21,inactive,–
CC(=O)/C=C/C=C1/C2CCC(C2)C1(C)C (stereo not given),inactive,–
